From PubChem BioAssay AID624257 (Broad Institute, 2012)
Measured potencies and affinities stand elsewhere.

target: PglD acetyltransferase (Campylobacter jejuni) (UniProt O86157); assay: PglD acetyltransferase inhibitors, dose response, biochemical, DTNB absorbance, cherry-picked samples, set 2 (AID 624257); conditions: Purified PglD, DTNB absorbance 412 nm, CoA release; series mostly up to 19.5 µM; activity change, negative = inhibition: at the top concentration
Sequence (O86157 1-203): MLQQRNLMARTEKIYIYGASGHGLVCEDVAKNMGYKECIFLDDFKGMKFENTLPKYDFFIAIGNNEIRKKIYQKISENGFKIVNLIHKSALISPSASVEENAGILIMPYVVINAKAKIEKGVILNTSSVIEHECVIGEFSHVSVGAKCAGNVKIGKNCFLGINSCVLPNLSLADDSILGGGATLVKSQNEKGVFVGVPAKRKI

Activity change, negative = inhibition, inactive:
CCn1c(SCc2nc3sc(C(=O)O)c(C)c3c(=O)[nH]2)nc2ccccc21 -38.5%, CCc1ccc(N=C2NC(=O)/C(=C/c3cc(Br)c(OCC(=O)O)c(OC)c3)S2)cc1 -7.94%, C=CC1=C(C(=O)O)N2C(=O)[C@@H](NC(=O)/C(=N/OCC(=O)O)c3csc(N)n3)[C@H]2SC1 -21.8%
